# From PubChem BioAssay (Tox21)
# Values joined by “and” are separate entries in the source; they are usually repeats but may differ in a detail not shown here. Equal entries are not always repeated. Inconclusive results are not listed. More than one record can exist for a structure, and the calls need not agree. Active and inactive are the calls of the source. Calls follow the shape of the dose curve; as a rule, active = well fitted cell-killing curve with a large enough effect in the repeat runs; inconclusive = weak or mixed curves; inactive = no such curve, though single readings can be large or run the other way.
# Experiment: qHTS assay for identifying genotoxic compounds that show differential cytotoxicity against isogenic chicken DT40 cell lines with known DNA damage response pathways - Rad54/Ku70 mutant cell line (AID 743015); also: nearly all actives have a fitted effect of over 60% in size
# Details: DT40 Rad54/Ku70 mutant viability, CellTiter-Glo, 40 h; series mostly up to 66.8 µM; activity change, negative = cytotoxicity: at the top concentration
# Excerpt: National Center for Advancing Translational Sciences [NCATS]
# NIH Chemical Genomics Center [NCGC]
# U.S. Environmental Protection Agency [EPA]
# National Institutes of Environmental Health Sciences [NIEHS]
# National Toxicology Program [NTP]
# U.S. Food and Drug Administration [FDA]
# DNA repair pathways play a critical role in cellular homeostasis by repairing DNA damage induced by endogenous processes and xenobiotics. Isogenic chicken DT40 cell lines deficient in different DNA repair pathways can be used to identify genotoxic compounds and aid in characterizing the nature of the DNA damage induced. Two DNA repair-deficient cell lines with disrupted genes, Rad54/Ku70 or Rev3, were used to screen the Tox21 10K compound library. Possible genotoxicity was based on the presence of a significant increase in cytotoxicity in one or more of the DNA repair-deficient cell lines compared to that observed in the parental DNA repair-proficient cell line. CellTiter Glo viability assay (Promega, Madison, WI) was used to measure cell viability in these cells after compound treatment. This assay includes the data from the Rad54/Ku70 mutant cell line.
# Tox21 Assay Protocol Summary:
# 300 DT40 mutant cells in 5 uL/well were dispensed into white, solid-bottom 1536-well plates using a Multidrop Combi (ThermoFisher Scientific, Waltham, MA) dispenser. After the assay plates were incubated at 37 C/5% CO2 for approximately 0.5 hour, 23 nL of compounds dissolved in DMSO, positive controls or DMSO only was transferred into the assay plate by a pintool work station (Kalypsys, San Diego, CA). The assay plates were incubated at 37 C/5% CO2 for 40 hours. After 5 uL per well of CellTiter-Glo reagent was added into each well of the assay plates, the plates were incubated for 30 min at room temperature and the luminescence intensity of the plates was measured using a ViewLux (PerkinElmer, Shelton, CT) plate reader.
# % is scaled to controls: 0 for no effect and ±100 for the full control effect; potency is read from the fitted curve at half-maximal effect.
Compound,"activity change, negative = cytotoxicity",Potency
Nc1ccccc1-c1ccccc1,10.4% (inactive),
c1cc[n+]2c(c1)-c1cccc[n+]1CC2,,2.37 µM (active)
CCCCCCCc1ccc(O)cc1,,19.3 µM (active)
[C-]1=CC=CC1.[Cl][Zr+2][Cl].c1cc[cH-]c1,-1.26% [at 95.1 µM] (inactive),
O=C(Cl)c1ccccc1F,-3.25% (inactive),
CCC[CH2][Sn]([CH2]CCC)([CH2]CCC)[CH2]CCC,,8.63 µM (active)
CCOP(=O)(OCC)Oc1cc(C)nc(C(C)C)n1,-0.381% [at 95.1 µM] (inactive),
CCOP(=O)(OCC)Oc1nc(Cl)c(Cl)cc1Cl,,60.8 µM (active)
COC(=O)/C=C(\C)OP(=O)(OC)OC,-12% (inactive),
COC(=O)c1ccccc1S(=O)(=O)NC(=O)Nc1nc(C)nc(OC)n1,9.62% (inactive),
CCCCN(CCCC)C(=S)[S-].CCCCN(CCCC)C(=S)[S-].[Ni+2],-0.713% (inactive),
Oc1ccc2[nH]cc(CCCCN3CC=C(c4ccccc4)CC3)c2c1,,7.5 µM (active)
CNC(=O)/C=C(\C)OP(=O)(OC)OC,-2.84% (inactive),
C#CC1(O)CCCCC1,3.02% (inactive),
CO/N=C(/C1=NOCCO1)c1ccccc1Oc1ncnc(Oc2ccccc2Cl)c1F,,0.0153 µM (active)
CCC(OC(C)=O)C(CC(C)NC)(c1ccccc1)c1ccccc1 (stereo not given),,15.5 µM (active)
O=C(O)CCCCCCNC1c2ccccc2CCc2ccccc21,0.934% (inactive),
N#CSCc1ccccc1,1.3% [at 95.1 µM] (inactive),
BrCCCBr,3.29% [at 95.1 µM] (inactive),
CC1CCCC1,-3.24% (inactive),

Compound,"activity change, negative = cytotoxicity",Potency
COP(=O)(OC)Oc1ccc([N+](=O)[O-])cc1,-20% (inactive),
Fc1ccc(C(OCCN2CCN(CCCc3ccccc3)CC2)c2ccc(F)cc2)cc1,,3.76 µM (active)
O=S(=O)(O)F,-0.0946% [at 95.1 µM] (inactive),
COc1cnc(OC)n2nc(NS(=O)(=O)c3c(OCC(F)F)cccc3C(F)(F)F)nc12,15.2% (inactive),
CC1=C2C[C@H]3[C@@H](CC=C4C[C@@H](O)CC[C@@]43C)[C@@H]2CC[C@]12O[C@@H]1C[C@H](C)CN[C@H]1[C@H]2C,,29.8 µM (active)
CCN1CCC2(CC1)COc1cc3c(cc12)N(C(=O)c1ccc(-c2ccc(-c4nnc(C)o4)cc2C)cc1)CC3,,1 µM (active)
CN(C)CCc1c[nH]c2ccccc12,1.71% [at 95.1 µM] (inactive),
O=S1OCC2C(CO1)C1(Cl)C(Cl)=C(Cl)C2(Cl)C1(Cl)Cl (stereo not given),,48.6 µM (active) and 48.5 µM (active)
[O-][Cl+3]([O-])([O-])O,11.9% [at 95.1 µM] (inactive),
CO/N=C(\C(=O)OC)c1ccccc1CO/N=C(\C)c1cccc(C(F)(F)F)c1,,0.273 µM (active)
CC[C@]1(O)CC[C@H]2[C@@H]3CCC4=CCCC[C@@H]4[C@H]3CC[C@@]21C,,13.3 µM (active)
CC(=O)[O][Sn]([c]1ccccc1)([c]1ccccc1)[c]1ccccc1,,0.172 µM (active)
Cc1ccccc1OP(=O)(Oc1ccccc1C)Oc1ccccc1C,,30.8 µM (active)
COc1c2c(cc3c1OCO3)CCN(C)C2,3.63% [at 30.7 µM] (inactive),
N#Cc1c2ccccc2cc2ccccc12,0.289% (inactive),
O=C1C(Cl)=C(Cl)C(=O)C(Cl)=C1Cl,,17.2 µM (active) and 8.63 µM (active)
CCC1COC(Cn2cncn2)(c2ccc(Cl)cc2Cl)O1 (stereo not given),,19.3 µM (active)
N#CC(C#N)=NNc1cccc(Cl)c1,,2.43 µM (active)
Clc1ccc(C2(Cn3cncn3)OCCO2)c(Cl)c1,,inactive and 61.1 µM (active)
COc1ccc2c(c1OC)C(=O)O[C@@H]2[C@H]1c2cc3c(cc2CCN1C)OCO3,-3.62% (inactive),
